Assay results taken from PubChem BioAssay.
Active and inactive are the calls of the source. Unless noted, how the calls were made is not given here.

Experiments:
[1] = target: Alpha-bungarotoxin (Bungarus multicinctus) (UniProt P60615); test: compounds binding labelled alpha-BTX control protein – biochemical, small-molecule microarray, Alexa647 label, 635/667 nm fluorescence, artefact control for SMM control protein annotation, profiling panel (AID 1117); details: alpha-BTX-A647 binding fluorescence, higher = more signal
Sequence of Alpha-bungarotoxin (Bungarus multicinctus) (P60615 whole entry, looked up): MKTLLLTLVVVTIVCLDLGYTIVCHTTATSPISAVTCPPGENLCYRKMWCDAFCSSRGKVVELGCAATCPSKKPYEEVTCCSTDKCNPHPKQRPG

[2] = target: E3 ubiquitin-protein ligase XIAP (Homo sapiens) (UniProt P98170); test: small molecules binding XIAP protein – biophysical, small-molecule microarray, fluorescence 635 nm, primary screen (AID 1181); details: higher = more signal;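 further: score merges 667 nm emission and signal to noise over triplicate slides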
Sequence of E3 ubiquitin-protein ligase XIAP (Homo sapiens) (P98170 whole entry, looked up, the tested form may be a part): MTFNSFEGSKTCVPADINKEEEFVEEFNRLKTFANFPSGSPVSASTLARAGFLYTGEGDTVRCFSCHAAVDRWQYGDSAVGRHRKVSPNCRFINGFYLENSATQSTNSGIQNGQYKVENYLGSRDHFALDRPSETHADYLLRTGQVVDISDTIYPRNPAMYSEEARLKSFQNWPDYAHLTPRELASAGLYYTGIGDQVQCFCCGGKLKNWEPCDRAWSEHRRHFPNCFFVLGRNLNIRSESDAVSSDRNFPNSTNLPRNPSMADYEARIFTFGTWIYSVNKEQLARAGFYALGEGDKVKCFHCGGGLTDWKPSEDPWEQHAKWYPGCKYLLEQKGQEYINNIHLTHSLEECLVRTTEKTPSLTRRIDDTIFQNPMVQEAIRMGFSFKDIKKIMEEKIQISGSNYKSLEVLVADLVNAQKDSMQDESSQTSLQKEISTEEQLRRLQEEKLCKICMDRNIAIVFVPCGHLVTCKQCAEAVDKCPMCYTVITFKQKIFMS

[3] = test system: XIP peptide (Xip251-270) binding; test: XIP fragment 251-270 binding compounds – biochemical, small-molecule microarray, fluorescence 635/667 nm, 0.1 µg/mL protein, primary screen (AID 1182); details: fluorescent protein binding, 635 nm, higher = more signal, called active from +8 up or from −8 down
XIP peptide (Xip251-270) = test: compounds binding XIP fragment 251-270 – biochemical, small-molecule microarray, fluorescence 635/667 nm, 0.5 µg/mL protein, primary screen (AID 1183); details: fluorescence 635 nm, higher = more signal
[4] = blood-stage malaria parasite viability loss – strain 3D7, DAPI fluorescence, 100 nL, primary screen (AID 1184);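 further: parasites grown inside human red blood cells in medium with human serum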; details: P. falciparum 3D7 growth, 3 d, higher = more signal
[5] = target: Homeobox protein Hox-A13 (Mus musculus) (UniProt Q62424); test: disruptors of Hoxa13 oligonucleotide interaction – biochemical, fluorescence polarization, labeled oligonucleotide, primary screen (AID 1185); details: Hoxa13:DNA binding, 15 min, higher = more signal, called active from +8 up or from −8 down
Sequence of Homeobox protein Hox-A13 (Mus musculus) (Q62424 whole entry, looked up): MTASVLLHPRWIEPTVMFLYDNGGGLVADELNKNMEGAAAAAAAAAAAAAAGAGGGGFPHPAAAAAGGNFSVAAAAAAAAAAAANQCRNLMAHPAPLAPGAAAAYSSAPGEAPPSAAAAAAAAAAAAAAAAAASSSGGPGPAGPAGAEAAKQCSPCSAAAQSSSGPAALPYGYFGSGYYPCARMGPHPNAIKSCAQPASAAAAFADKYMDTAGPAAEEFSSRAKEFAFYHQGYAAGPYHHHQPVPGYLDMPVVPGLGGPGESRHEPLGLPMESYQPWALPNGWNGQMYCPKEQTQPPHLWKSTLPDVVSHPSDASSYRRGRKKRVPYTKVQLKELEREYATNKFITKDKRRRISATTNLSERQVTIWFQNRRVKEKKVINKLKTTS

[6] = blockers of DNA damage checkpoint Chk1 activation – imaging, HeLa, hydroxyurea, phospho-Chk1 antibody, percent positive cells, primary screen (AID 1186); details: hydroxyurea-induced phospho-Chk1 immunofluorescence imaging, higher = more signal
[7] = blockers of DNA damage checkpoint Chk1 activation – imaging, HeLa, hydroxyurea, phospho-Chk1 nuclear intensity, primary screen (AID 1187); details: hydroxyurea-induced phospho-Chk1 immunofluorescence imaging, higher = more signal
[8] = Pseudomonas biofilm growth suppression – PAO1 strain, BacTiter-Glo luminescence, LB-PBS, primary screen (AID 1144); details: P. aeruginosa PAO1 biofilm, 12 h, higher = more signal
[9] = inhibition of PAO1 biofilm formation – strain PAO1, LB-PBS medium, absorbance 600 nm, primary screen (AID 1176); details: P. aeruginosa PAO1 growth/biofilm, A600, 12 h; higher = more signal

Row | SMILES | composite z-score [1] | composite z-score [2] | composite z-score [3] | composite z-score (XIP peptide (Xip251-270)) | z-score [4] | z-score [5] | z-score [6] | z-score [7] | z-score [8] | z-score [9]
1 | O=C1O[C@@H](c2ccccc2)[C@@H](c2ccccc2)N2[C@@H](c3ccc(OCCO)cc3)[C@]3(C(=O)Nc4ccc(C#CC5(O)CCCCCC5)cc43)[C@@H](C(=O)NC[C@H](O)c3ccccc3)[C@H]12 | 2.42 | -0.304 | 0.673 (inactive) | 0.819 | -2.21 | -1.22 (inactive) | 0.0477 (inactive) | 0.343 (inactive) | – | –
2 | CC(C)NC(=O)[C@@H]1c2ccccc2C(=O)N(Cc2cc(F)cc(C(F)(F)F)c2)[C@H]1c1ccc(CO)cc1 | -0.948 | -0.174 | 0.873 (inactive) | -1.01 | -0.327 | -2.19 (inactive) | -0.121 (inactive) | 0.0894 (inactive) | – | –
3 | COc1c(C)cc(-c2cc3c(c(CCc4ccccc4)n2)[Si](C(C)C)(C(C)C)OC3)cc1C | -0.382 | -0.172 | 0.461 (inactive) | -0.436 | -0.633 | -0.207 (inactive) | -0.666 (inactive) | -0.461 (inactive) | – | –
4 | O=C(NCC(F)(F)F)[C@@H]1c2ccccc2C(=O)N(C2Cc3ccccc3C2)[C@H]1c1ccc(CO)cc1 | -1.22 | -0.22 | -0.729 (inactive) | -1.33 | 0.824 | -1.6 (inactive) | -0.606 (inactive) | -0.842 (inactive) | – | –
5 | CC1CC/C=C\[C@H]2OC34C=CCN(C(C)C)C(=O)[C@H]3N(C(CO)C(C)C)C(=O)[C@@H]4C2C(=O)O1 (some centres not stated) | -2.8 | -0.194 | 0.0648 (inactive) | -1.15 | 0.639 | -4.54 (inactive) | -0.686 (inactive) | -0.549 (inactive) | – | –
6 | O=c1n(-c2ccccc2)c(=O)n2n1CC(COc1ccccc1)=C1[C@@H](CCc3ccccc3)OB(O)C[C@@H]12 | 1.17 | -0.144 | 1.45 (inactive) | -0.0257 | -1.02 | -6.66 (inactive) | -0.337 (inactive) | -0.175 (inactive) | – | –
7 | Cc1ccc(S[C@]2(C(=O)NCCN3CCOCC3)CC(=O)N(Cc3cc(C(F)(F)F)cc(C(F)(F)F)c3)[C@@H]2c2ccc(CO)cc2)cc1 | -0.842 | 0.0808 | -0.316 (inactive) | 0.0326 | -0.578 | -1.78 (inactive) | -0.999 (inactive) | -2.03 (inactive) | – | –
8 | C=CC[C@]1(C(=O)N2CCCCC2)COC(c2ccc(OCCCO)cc2)=N1 | -0.212 | -0.17 | 0.502 (inactive) | 0.54 | -2.13 | -4.15 (inactive) | -0.8 (inactive) | -1.06 (inactive) | – | –
9 | C=CCC(OC(C)=O)[C@@H]1[C@@H](N(Cc2cccc3ccccc23)C(=O)c2cccc3ccccc23)c2cc(OCCCO)ccc2N1C(=O)Cc1ccc(OC)cc1 (some centres not stated) | 0.549 | 0.108 | 0.936 (inactive) | -0.314 | -2.48 | -1.57 (inactive) | -0.0578 (inactive) | 0.507 (inactive) | – | –
10 | O=C1O[C@H](c2ccccc2)[C@H](c2ccccc2)N2[C@H]1[C@@H](C(=O)Nc1nc3ccccc3s1)[C@]1(C(=O)Nc3ccc(C#CCCO)cc31)[C@H]2c1ccccc1OCCO | 1.97 | 0.15 | 1.52 (inactive) | 0.732 | -2.23 | 2.73 (inactive) | 0.288 (inactive) | 0.492 (inactive) | – | –
11 | CC(C)[C@@H](C(=O)O)n1cc(-c2ccccn2)nn1 | 0.703 | -0.0597 | 0.353 (inactive) | -0.548 | -0.461 | -1.37 (inactive) | -0.0368 (inactive) | -0.0613 (inactive) | – | –
12 | COC(=O)C1=CC(CCCO)=CC(C2CC2)N(Cc2cc3c(cc2Br)OCO3)C=C1C(=O)OC (configuration not stated) | 1.97 | 0.295 | 1.68 (inactive) | 0.0315 | -0.963 | -4.63 (inactive) | -0.203 (inactive) | -0.201 (inactive) | – | –
13 | CC(C)C[C@@H]1NC(=O)[C@@H]2C[C@H](C(=O)NCCCCCNC(=O)CS)[C@H](c3cccc(OCCO)c3)N2C1=O | 2.72 | -0.0351 | 1.58 (inactive) | 0.785 | -0.37 | -2.89 (inactive) | 0.611 (inactive) | 0.419 (inactive) | – | –
14 | C=C1C=C(Br)C2(OCCCO2)[C@H]2OC12 (some centres not stated) | – | 0.0009 | -0.584 (inactive) | -0.135 | 1.19 | -1.06 (inactive) | – | – | -0.109 (inactive) | -0.233 (inactive)
15 | CCCC[C@@H](O)C1=C(C)C[C@H]2C(=O)N(C)C(=O)[C@H]2[C@H]1CO | 0.548 | 0.0769 | 0.627 (inactive) | 0.586 | -1.46 | -3.63 (inactive) | -0.425 (inactive) | -0.185 (inactive) | – | –
16 | CCOC(=O)C[C@H]1[C@H](OC(=O)c2ccc(C(=O)c3ccccc3)cc2)[C@@H](NC(=O)Cc2ccc(OC)cc2)c2cc(OCCCO)ccc2N1C(=O)Cc1ccc(OC)cc1 | 0.978 | 0.0871 | 0.608 (inactive) | 0.0768 | -0.283 | -2.01 (inactive) | 0.0944 (inactive) | 0.0944 (inactive) | – | –
